± gives the standard deviation of the averaged measurements.
Columns and labels:
DLD1 [1] = assay: cell viability (CellTiter-Glo) relative to plate median (fraction of plate median); higher = more viable cells; settings: 5 µM; treatment time 24 h; reporter: 7TFP
In short: (§1)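 Each entry is a luminescence signal normalised to the plate median, averaged over independent replicates. The replicate count was two, and the cells were colorectal cancer lines with stable lentiviral TCF/Wnt firefly luciferase reporters exposed to library compounds at a final 5 µM for 24 h. Firefly luciferase and CellTiterGlo were measured on parallel plates.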

HCT116 = assay: as above; settings: 5 µM; treatment time 24 h; reporter: TCF4/Wnt
In short: as §1

SW480 [2] = assay: as above; settings: 5 µM; treatment time 24 h; reporter: 7TFP
In short: as §1

DLD1 [3] = assay: TCF/Wnt firefly luciferase reporter signal relative to plate median (fraction of plate median); higher = higher Wnt reporter signal; settings: 5 µM; treatment time 24 h; reporter: 7TFP
In short: as §1

SW480 [4] = assay: as above; settings: 5 µM; treatment time 24 h; reporter: 7TFP
In short: as §1

| SMILES | cell viability (DLD1 [1]) | cell viability (HCT116) | cell viability (SW480 [2]) | TCF/Wnt firefly luciferase reporter signal (DLD1 [3]) | TCF/Wnt firefly luciferase reporter signal (SW480 [4]) |
| --- | --- | --- | --- | --- | --- |
| O=C(O)c1cc2ccccc2[nH]1 [Indol-2-carboxylic acid] | 0.972 ± 0.097 | 0.92 ± 0.016 | 0.9215 ± 0.0064 | 0.8775 ± 0.005 | 0.955 ± 0.042 |
| CC[C@@H](C)c1cc(=O)c2c(CO)cc3c(c2o1)C(=O)c1c(O)cccc1C3=O [Espicufolin] | 1.09 ± 0.092 | 1.13 ± 0.057 | 1.055 ± 0.0071 | 1.29 ± 0.15 | 1.06 ± 0.057 |
| CC1(C)CC2C1CC[C@]1(CBr)CCC3C(CC(=O)O)C(=O)O[C@@]32C1 (stereo not given in full) [BROMO-3-HYDROXY-4-(SUCCIN-2-YL)-CARYOLANE gamma-LACTONE] | 0.95 ± 0.085 | 1.03 ± 0.079 | 0.987 ± 0.033 | 1.08 ± 0.035 | 1.095 ± 0.0071 |
| CCN(Cc1ccncc1)C(=O)C(CO)c1ccccc1 (stereo not given) | 0.9915 ± 0.0035 | 0.976 ± 0.048 | 1.04 ± 0.021 | 1.04 ± 0.057 | 1.08 ± 0.078 |
| CC(CN1c2ccccc2Sc2ccccc21)N(C)C (stereo not given) | 1.09 ± 0.05 | 1.1 ± 0.064 | 1.08 ± 0.014 | 1.05 ± 0.15 | 1.115 ± 0.0071 |
| CC(C)NC[C@@H](O)COc1cccc2ccccc12 | 1.09 ± 0.057 | 1.06 | 1.11 ± 0.11 | 1.01 ± 0.021 | 1.01 ± 0.05 |
| CC(C)C[C@@H]1NC(=O)CNC1=O [Cyclo(leucylglycyl)] | 0.991 ± 0.042 | 1.05 ± 0.057 | 0.949 ± 0.072 | 0.956 ± 0.028 | 0.935 ± 0.044 |
| CN1CCN(CC(=O)N2c3ccccc3C(=O)Nc3cccnc32)CC1 | 0.944 ± 0.022 | 1 ± 0.067 | 0.9405 ± 0.0035 | 0.796 ± 0.014 | 0.813 ± 0.0099 |
| COc1cc(C)c(C(=O)Oc2cc(C)c(C(=O)O)c(O)c2C)c(O)c1C=O | 1.06 ± 0.014 | 0.9725 ± 0.0021 | 1.03 ± 0.014 | 1.06 ± 0.078 | 1.12 ± 0.085 |
| O=C1c2c(O)ccc(O)c2C(=O)c2c(NCCNCCO)ccc(NCCNCCO)c21 | 1.09 ± 0.078 | 0.635 ± 0.19 | 0.997 ± 0.018 | 0.936 ± 0.03 | 0.436 ± 0.04 |
| Cc1ccc(/C(=C\CN2CCCC2)c2ccccn2)cc1 | 0.984 ± 0.037 | 0.968 ± 0.088 | 0.945 ± 0.048 | 0.886 ± 0.064 | 0.956 ± 0.091 |
| COCCOC(=O)C1=C(C)NC(C)=C(C(=O)OC(C)C)C1c1cccc([N+](=O)[O-])c1 (stereo not given) | 0.9 ± 0.1 | 0.916 ± 0.16 | 0.858 ± 0.11 | 0.967 ± 0.089 | 1.12 ± 0.11 |
| O=C(CCCN1CCC(O)(c2ccc(Cl)cc2)CC1)c1ccc(F)cc1 | 1 ± 0.021 | 1.075 ± 0.0071 | 0.995 ± 0.078 | 1.08 ± 0.035 | 1.05 ± 0.064 |
| COc1ccc(-c2c(O)c3c(OC)c4c(cc3oc2=O)OC(C)(C)C=C4)cc1 | 1.01 | 0.968 ± 0.088 | 0.9495 ± 0.0092 | 1.07 ± 0.014 | 1.07 ± 0.035 |
| COc1cccc2c1CCC1=CC(=O)CC[C@@]12C | 1.09 ± 0.099 | 1.004 ± 0.0085 | 1.03 ± 0.021 | 0.944 ± 0.073 | 0.967 ± 0.1 |
| NS(=O)(=O)c1cc2c(cc1C(F)(F)F)NCNS2(=O)=O | 1.02 ± 0.17 | 1.09 ± 0.021 | 1.04 ± 0.057 | 1.12 ± 0.064 | 1.15 ± 0.092 |
| COC(=O)C[C@H]1C2(C)CC34OC5(C)O[C@@]6([C@H](OC)C(OC(=O)C(C)C)[C@]7(C)C(/C(=C(/OC)C(C)C)C(=O)O[C@H]7c7ccoc7)[C@@]6(O5)[C@H](OC)[C@@]3(OC)C2OC(C)=O)[C@]14C (stereo not given in full) | 1.025 ± 0.0071 | 0.916 ± 0.013 | 0.9595 ± 0.00071 | 0.883 ± 0.065 | 0.903 ± 0.016 |
| C/C=C1\[C@H]2C=C(C)C[C@]1(N)c1ccc(=O)[nH]c1C2 | 0.965 ± 0.064 | 0.952 ± 0.016 | 1.02 ± 0.014 | 1.1 ± 0.17 | 1 ± 0.16 |
| COc1ccc([C@H]2COc3c(ccc(O)c3OC)C2)c(OC)c1O | 1.01 ± 0.038 | 0.95 ± 0.052 | 1.03 ± 0.014 | 0.987 ± 0.13 | 0.878 ± 0.069 |
| CCN(CC)CCOC(=O)C1(C2CCCCC2)CCCCC1 | 0.98 ± 0.0014 | 1.02 ± 0.14 | 1.045 ± 0.0071 | 0.9375 ± 0.0078 | 1.045 ± 0.0071 |
| N=C1C=CC(=C(c2ccc(N)cc2)c2ccc(N)cc2)C=C1 | 0.908 ± 0.046 | 0.873 ± 0.0028 | 0.829 ± 0.053 | 0.923 ± 0.057 | 0.819 ± 0.14 |
| CO/N=C(\C(=O)N[C@@H]1C(=O)N2C(C(=O)OC(C)OC(C)=O)=C(COC(N)=O)CS[C@H]12)c1ccco1 (stereo not given in full) | 1.03 | 1.05 ± 0.079 | 0.9685 ± 0.005 | 0.981 ± 0.027 | 1 |
| COc1ccc(-c2cc(C(F)F)nn2-c2ccc(S(N)(=O)=O)cc2)cc1F | 0.869 ± 0.086 | 1.01 ± 0.014 | 1.04 ± 0.057 | 0.983 ± 0.025 | 0.995 ± 0.078 |
| O=C(O)c1cc(O)ccc1O | 0.954 ± 0.0099 | 0.999 ± 0.059 | 1.005 ± 0.0071 | 1.04 ± 0.069 | 1.09 |
| C/C1=C\CC(C)(C)/C=C/CC2(C)OC2CC1 (stereo not given) | 1.04 ± 0.035 | 0.96 ± 0.099 | 1.03 ± 0.035 | 1.09 ± 0.12 | 0.8895 ± 0.00071 |
| Cn1c(=O)[nH]c(=O)c2[nH]cnc21 | 0.955 ± 0.026 | 0.8635 ± 0.0064 | 0.967 ± 0.032 | 1.09 ± 0.17 | 1.16 ± 0.042 |
| CC(=O)N(O)CCCCCNC(=O)CC(O)(CC(=O)NCCCCCN(O)C(C)=O)C(=O)O [Arthrobactin] | 0.989 ± 0.03 | 1.06 ± 0.057 | 1.03 ± 0.049 | 0.976 ± 0.12 | 1.06 ± 0.028 |
| Cc1cccc(C)c1OCC(C)N (stereo not given) | 0.988 ± 0.059 | 0.983 ± 0.12 | 1.06 | 1.19 ± 0.078 | 1.05 ± 0.1 |
| Cc1cc(O)c2c(c1)C(=O)c1cccc(O)c1C2=O | 0.921 ± 0.04 | 1.07 ± 0.21 | 0.936 ± 0.013 | 0.893 ± 0.15 | 0.934 ± 0.042 |
| CC(C)=CCc1c(O)cc2occ(-c3ccc4c(c3)OCO4)c(=O)c2c1O | 1 ± 0.12 | 1.05 ± 0.071 | 0.972 ± 0.018 | 1.02 ± 0.1 | 0.902 ± 0.45 |

— the supplement of paper PMC6522484
